We go through 21 compounds from PubChem BioAssay (EPA / NIEHS).

Results filed as inconclusive are left out. Activity calls are given as the source filed them. The calls were made as follows: active = hit-call score of the fitted dose curve at least 0.9, where 1 is the maximum; inconclusive = response in the unintended direction; inactive = score below 0.9.

Retinoic acid receptor RXR-alpha (Homo sapiens), sequence (P19793 whole entry, looked up, the tested form may be a part): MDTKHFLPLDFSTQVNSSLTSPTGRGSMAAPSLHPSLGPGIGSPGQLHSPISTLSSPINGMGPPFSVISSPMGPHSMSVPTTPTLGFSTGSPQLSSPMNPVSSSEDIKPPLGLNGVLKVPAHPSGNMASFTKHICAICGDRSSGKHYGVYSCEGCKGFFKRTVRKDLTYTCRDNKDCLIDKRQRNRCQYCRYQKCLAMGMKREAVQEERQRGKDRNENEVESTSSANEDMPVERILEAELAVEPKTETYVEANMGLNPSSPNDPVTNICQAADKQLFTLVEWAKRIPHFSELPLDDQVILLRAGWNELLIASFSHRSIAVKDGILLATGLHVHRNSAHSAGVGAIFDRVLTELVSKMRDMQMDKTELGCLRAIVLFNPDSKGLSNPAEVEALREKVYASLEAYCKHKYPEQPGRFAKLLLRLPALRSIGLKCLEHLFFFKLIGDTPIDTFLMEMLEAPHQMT

The experiment has as its target Retinoic acid receptor RXR-alpha (Homo sapiens) (UniProt P19793). Put plainly: OT_NURR1_NURR1RXRa_0480: Odyssey Thera (OT) 8-hour HEK293T Protein Complementation Assay for Nurr1/retinoid X receptor (RXR) (AID 2283385). The method, then:
OT_NURR1_NURR1RXRa_0480 is a cell-based assay that uses HEK293T, a human kidney cell line, with measurements taken at 8 hours after chemical dosing in a 384-well plate.OT_NURR1_NURR1RXRa_0480 is one of one assay component(s) measured or calculated from the OT_NURR1_NURR1RXRa_0480 assay. It is designed to make measurements of protein fragment complementation, a form of binding reporter, as detected with fluorescence intensity signals by Protein-fragment Complementation technology.Data from the assay component OT_NURR1_NURR1RXRa_0480 was analyzed into 1 assay endpoint. This assay endpoint, OT_NURR1_NURR1RXRa_0480, was analyzed in the positive analysis fitting direction relative to DMSO as the negative control and baseline of activity. Using a type of binding reporter, measures of receptor for gain-of-signal activity can be used to understand the binding at the pathway-level as they relate to the gene RXRA. Furthermore, this assay endpoint can be referred to as a primary readout, because the performed assay has only produced 1 assay endpoint. To generalize the intended target to other relatable targets, this assay endpoint is annotated to the nuclear receptor intended target family, where the subfamily is non-steroidal.
Protein-fragment complementation assay, or PCA, is a method for the identification and quantification of protein-protein interactions. In the PCA, the proteins of interest ("bait" and "prey") are each covalently linked to fragments of a third protein (e.g. DHFR, which acts as a "reporter"). Interaction between the bait and the prey proteins brings the fragments of the reporter protein in close proximity to allow them to form a functional reporter protein whose activity can be measured.
With `Nc1ccc(S(=O)(=O)Nc2cnc3ccccc3n2)cc1`, the outcome was inactive.

Turning to `COC(=O)[C@]1(C)CCC[C@@]2(C)[C@H]1CC=C1C=C(C(C)C)CC[C@@H]12`, the AC50 (as a rule, the midpoint of the concentration-response curve, whichever way the signal moves) was 71.6 µM (active). Take `C1=CCC=C1`: the compound was classed as inactive. On the same count and under the same terms, with `O=C(OCc1ccccc1)c1ccccc1` the entry was “inactive”; with `C=C1CC[C@H]2C[C@@H]1C2(C)C`, “inactive”; with `Cc1cc(C)c(S(=O)(=O)O)cc1N=Nc1cc(S(=O)(=O)O)c2ccccc2c1O`, “inactive”. With `O=C(Oc1ccccc1)c1ccccc1`, the concentration at half-maximal activity (AC50) is 75.8 µM (active).

Take `Oc1cccc2ccccc12`: the outcome was inactive. As to `Cc1cc(O)cc(C)c1Cl`, the call was inactive. With `F[B-](F)(F)F`, the outcome was inactive.

In the case of `CC[N+](CC)(CC(=O)Nc1c(C)cccc1C)Cc1ccccc1` (tested in a mixture with another compound), the compound was classed as inactive. Take `CC/C=C\CCO`: the outcome was inactive. For `Sc1nc2ccccc2s1`, the result was inactive. `CCC(C)=NO`: the call was inactive.

On to `C[Si](C)(C)O[Si](C)(C)O[Si](C)(C)C`, for which the result was inactive. Same read-out and setting: the value for `O=C(CC(C(=O)OC1CCCCC1)S(=O)(=O)O)OC1CCCCC1` (stereo unspecified) was “inactive”; that for `CCOC(=O)c1ccccc1` was “inactive”; that for `O=C(O)/C=C\C(=O)O` was “inactive”.

On to `CC[N+](CC)(CC(=O)Nc1c(C)cccc1C)Cc1ccccc1`, for which the outcome was inactive. In the case of `CCCCC(CC)COC(=O)CS` (stereo unspecified), the AC50 is 50 µM (active). `CCCCCC[C@@H](O)C/C=C\CCCCCCCC(=O)O`: the call was inactive.
